Results reported in PubChem BioAssay (NCATS).
Values joined by “and” are separate entries in the source; they are usually repeats but may differ in a detail not shown here. Equal values may be shown once. Inconclusive results are not listed. Active and inactive are the calls of the source. Calls follow the shape of the dose curve; as a rule, active = well fitted curve in the direction sought with a large enough effect; inconclusive = small, poorly fitted or top-dose-only effect, or another doubt; inactive = no such curve, though single readings can be large; an effect the other way counts as inactive or inconclusive.

Key:
[1] = target: Cellular tumor antigen p53 (Homo sapiens) (UniProt P04637); assay: Primary qHTS for small molecule compounds that upregulate eGFP-tagged delta133p53alpha (in N-terminal) cells. (AID 2060322); settings: NCI-H358 eGFP-delta133p53alpha fluorescence, 24 h; activation: stronger effect = higher value; also: nearly all actives have a fitted effect of over 75% in size; also: potency is read from the fitted curve at half-maximal effect;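 as to activation: cells pre-induced with doxycycline then dosed without doxycycline; series mostly up to about 56 µM; 0% = DMSO vehicle and 100% = reference activator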
Chain of Cellular tumor antigen p53 (Homo sapiens) (P04637 whole entry, looked up): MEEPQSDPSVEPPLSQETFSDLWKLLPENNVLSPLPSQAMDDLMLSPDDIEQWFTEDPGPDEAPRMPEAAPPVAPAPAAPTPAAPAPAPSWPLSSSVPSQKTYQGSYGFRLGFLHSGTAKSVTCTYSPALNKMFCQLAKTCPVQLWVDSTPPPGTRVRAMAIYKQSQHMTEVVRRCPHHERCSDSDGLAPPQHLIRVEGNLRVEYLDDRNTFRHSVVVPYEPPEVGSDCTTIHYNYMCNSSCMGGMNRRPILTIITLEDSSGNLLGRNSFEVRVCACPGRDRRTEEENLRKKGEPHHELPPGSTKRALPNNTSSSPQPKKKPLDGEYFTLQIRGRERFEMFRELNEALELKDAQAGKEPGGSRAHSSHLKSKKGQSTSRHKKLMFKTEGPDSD
How it was run: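 NCI-H358 cells pre-induced 24 h with 10 ng/ml doxycycline for eGFP-delta133p53alpha, plated dox-free and exposed 24 h at 37C to titrated compounds. Fixed, Hoechst-stained; gated GFP peak intensity by laser scanning cytometry, normalized to DMSO (0%) and 57.5 uM 5-azacytidine (100%).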

[2] = target: Aldehyde dehydrogenase, mitochondrial (Homo sapiens) (UniProt P05091); assay: qHTS for Inhibitors of the Aldehyde Dehydrogenase Family (ALDH2) Primary screen (AID 2061308);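 also: plate controls were vehicle for no effect and reference inhibitor for full effect; nearly all actives have a fitted effect of over 55% in size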
[3] = target: Retinaldehyde dehydrogenase 3 (Homo sapiens) (UniProt P47895); assay: qHTS for Inhibitors of the Aldehyde Dehydrogenase Family (ALDH1A3) Primary screen (AID 2061315);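 also: plate controls were DMSO vehicle for no effect and reference inhibitor for full effect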
[4] = BET inhibitor-based combinations targeting novel dependencies in MECOM-rearranged (r) AML: SET-2 cell line (AID 2202231); settings: SET-2 AML cells viability, CellTiter-Glo luminescence, 48 h; viability: stronger effect = lower value, concentration not given here; also: nearly all actives have a fitted effect of over 35% in size; also: potency is read from the fitted curve at half-maximal effect;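 as to viability: plate controls were DMSO treated cells for no effect and wells without cells for full effect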
How it was run: (§1)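 Readout: CellTiter-Glo luminescence. Exposure: 48 h, 11 concentrations, 500 cells/well. Metric: AUC and within-line Z-AUC after DMSO/empty-well normalization.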

[5] = BET inhibitor-based combinations targeting novel dependencies in MECOM-rearranged (r) AML: OCI-AML3 cell line (AID 2202232); settings: Potency: OCI-AML3 viability; also: nearly all actives have a fitted effect of over 35% in size; also: potency is read from the fitted curve at half-maximal effect
How it was run: as §1

[6] = BET inhibitor-based combinations targeting novel dependencies in MECOM-rearranged (r) AML: MV-4-11 cell line (AID 2202233); also: nearly all actives have a fitted effect of over 45% in size; also: potency is read from the fitted curve at half-maximal effect
How it was run: (§2)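 Seeding density was 500 cells/well, and drug exposure lasted 48 hr under standard culture conditions. Read-out used CellTiter-Glo reagent with a 15 min room-temperature incubation before luminescence measurement; AUC and Z-AUC summarize the normalized responses.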

[7] = BET inhibitor-based combinations targeting novel dependencies in MECOM-rearranged (r) AML: HNT-34 cell line (AID 2202234); also: nearly all actives have a fitted effect of over 35% in size; also: potency is read from the fitted curve at half-maximal effect
How it was run: as §2

[8] = BET inhibitor-based combinations targeting novel dependencies in MECOM-rearranged (r) AML: UCSD-AML1 cell line (AID 2202235); also: nearly all actives have a fitted effect of over 40% in size; also: potency is read from the fitted curve at half-maximal effect
How it was run: as §2

[9] = BET inhibitor-based combinations targeting novel dependencies in MECOM-rearranged (r) AML: AML-191 cell line (AID 2202236; also: nearly all actives have a fitted effect of over 35% in size; also: potency is read from the fitted curve at half-maximal effect)
How it was run: as §1

[10] = BET inhibitor-based combinations targeting novel dependencies in MECOM-rearranged (r) AML: AML-194 cell line (AID 2202237; also: nearly all actives have a fitted effect of over 40% in size; also: potency is read from the fitted curve at half-maximal effect)
How it was run: as §1

CCCCN(CCCC)C(=O)CN1C[C@H](c2ccc3c(c2)OCO3)[C@@H](C(=O)O)[C@@H]1c1ccc(OC)cc1
inactive: activation [1] -2.39% and -6.46% | Potency [2] | Potency [3] | viability [4] 107% | Potency [5] | Potency [6] | Potency [7] | Potency [8] | Potency [9] | Potency [10]

O=C(O)CCCCCC(=O)NN=C1CCCC1
inactive: activation [1] -11% | Potency [2] | Potency [3] | viability [4] 108% | Potency [5] | Potency [6] | Potency [7] | Potency [8] | Potency [10]

Cc1c(C(=O)Nc2ccc(N3C[C@@H](C)O[C@@H](C)C3)nc2)cccc1-c1ccc(OC(F)(F)F)cc1
active: Potency [6] 5250 nM
inactive: activation [1] 18.3% and -6.33% | Potency [2] | Potency [3] | viability [4] 98.5% | Potency [5] | Potency [7] | Potency [8] | Potency [9] | Potency [10]

COc1cc2c(Oc3ccc(NC(=O)C4(C(=O)Nc5ccc(F)cc5)CC4)cc3F)ccnc2cc1OCCCN1CCOCC1
inactive: Potency [2] | Potency [3]
active: Potency [1] 7.57 µM | Potency [4] 23.5 µM | Potency [5] 11.8 µM | Potency [6] 7.4 nM | Potency [7] 0.833 µM | Potency [8] 0.833 µM | Potency [9] 0.662 µM | Potency [10] 0.59 µM

C#Cc1cccc(Nc2ncnc3cc(OC)c(OCCCCCCC(=O)NO)cc23)c1
active: Potency [1] 8.63 µM and 5.36 µM and 544 nM | Potency [4] 1.48 µM | Potency [5] 1.05 µM | Potency [6] 296 nM | Potency [7] 0.934 µM | Potency [8] 1.18 µM | Potency [9] 1.05 µM | Potency [10] 2.09 µM
inactive: Potency [2] | Potency [3]

CC(=O)Nc1nc(C)c(-c2ccc(Cl)c(S(=O)(=O)NCCO)c2)s1
active: Potency [4] 14.8 µM | Potency [5] 8.33 µM | Potency [6] 3720 nM | Potency [7] 5.25 µM | Potency [10] 4.17 µM
inactive: activation [1] 12.7% and -14.3% | Potency [2] | Potency [3]

Nc1ccc(-c2ccc3ncc4ccc(=O)n(-c5cccc(C(F)(F)F)c5)c4c3c2)cn1
active: Potency [4] 0.105 µM | Potency [5] 0.166 µM | Potency [6] 83.3 nM | Potency [7] 0.059 µM | Potency [8] 0.0263 µM | Potency [9] 0.0525 µM | Potency [10] 0.0417 µM
inactive: activation [1] 6.6% | Potency [2] | Potency [3]

C=C1C[C@@]2(O)O[C@@]3(C[C@H]2C(C)C)[C@@H](C)CC[C@@H]13
inactive: activation [1] 3.34% | Potency [2] | Potency [3] | viability [4] 112% | Potency [5] | Potency [6] | Potency [7] | Potency [8] | Potency [9] | Potency [10]

NS(=O)(=O)c1cc(Cl)c(Cl)c(S(N)(=O)=O)c1
inactive: activation [1] -9.17% and 1% | Potency [2] | Potency [3] | viability [4] 115% | Potency [5] | Potency [6] | Potency [7] | Potency [8] | Potency [9] | Potency [10]

N#CCNC(=O)c1ccc(-c2ccnc(Nc3ccc(N4CCOCC4)cc3)n2)cc1
active: Potency [1] 8.49 µM | Potency [4] 4.17 µM | Potency [5] 16.6 µM | Potency [6] 833 nM | Potency [7] 2.95 µM | Potency [8] 1.48 µM | Potency [9] 4.68 µM | Potency [10] 5.25 µM
inactive: Potency [2] | Potency [3]

O=C(NCC1CN(c2ccc(N3CCOCC3=O)cc2)C(=O)O1)c1ccc(Cl)s1 (configuration not stated)
active: Potency [7] 23.5 µM
inactive: activation [1] -11.9% and 7.67% | Potency [2] | Potency [3] | viability [4] 94.7% | Potency [5] | Potency [6] | Potency [8] | Potency [10]

Cc1cccc(Oc2cnc(=O)[nH]c2)c1
inactive: activation [1] -25% | Potency [2] | Potency [3] | viability [4] 115% | Potency [5] | Potency [6] | Potency [7] | Potency [8] | Potency [10]

CN1CCN(c2ccc(C(=O)Nc3n[nH]c4ccc(Cc5cc(F)cc(F)c5)cc34)c(NC3CCOCC3)c2)CC1
active: Potency [1] 30.1 µM and 216 nM | Potency [4] 16.6 µM | Potency [5] 11.8 µM | Potency [6] 468 nM | Potency [7] 5.9 µM | Potency [8] 3.32 µM | Potency [9] 5.25 µM | Potency [10] 1.48 µM
inactive: Potency [2] | Potency [3]

c1cc(N[C@@H]2CCNC2)nc(-c2cnc3ccc(-c4cn[nH]c4)cn23)c1
inactive: Potency [2] | Potency [3] | viability [4] 88.2%
active: Potency [1] 34.3 µM | Potency [5] 8.33 µM | Potency [6] 13.2 nM | Potency [7] 4.17 µM | Potency [9] 16.6 µM | Potency [10] 18.6 µM

Nc1cc(C(F)(F)F)c(-c2cc(N3CCOCC3)nc(N3CCOCC3)n2)cn1
active: Potency [1] 1.69 µM | Potency [4] 4.17 µM | Potency [5] 1.86 µM | Potency [6] 2350 nM | Potency [7] 1.66 µM | Potency [8] 1.18 µM | Potency [9] 2.09 µM | Potency [10] 1.86 µM
inactive: Potency [2] | Potency [3]

CCCS(=O)(=O)Nc1ccc(F)c(C(=O)c2c[nH]c3ncc(-c4ccc(Cl)cc4)cc23)c1F
inactive: activation [1] 15.9% and 18.8% | Potency [2] | Potency [3] | viability [4] 117% | Potency [5] | Potency [10]
active: Potency [6] 33200 nM | Potency [7] 14.8 µM

Cc1ccccc1-n1c(Cn2nc(-c3cccc(O)c3)c3c(N)ncnc32)nc2cccc(C)c2c1=O
inactive: activation [1] 21.6% and 16.7% | Potency [2] | Potency [3] | viability [4] 105%
active: Potency [5] 1.86 µM | Potency [6] 296 nM | Potency [7] 14.8 µM | Potency [9] 14.8 µM

COc1ccc(Cc2ccc(NC(N)=O)cc2)cc1-c1cccc(Cl)c1
inactive: activation [1] 2.49% | Potency [2] | Potency [3] | viability [4] 103% | Potency [5] | Potency [6] | Potency [7] | Potency [8] | Potency [10]

COc1cc(Nc2c(C#N)cnc3cc(OCCCN4CCN(C)CC4)c(OC)cc23)c(Cl)cc1Cl
active: Potency [1] 30.9 µM and 23.9 µM | Potency [4] 16.6 µM | Potency [5] 6.61 µM | Potency [6] 3320 nM | Potency [7] 0.59 µM | Potency [8] 8.33 µM | Potency [10] 7.42 µM
inactive: Potency [2] | Potency [3]

C=CC(=O)Nc1cccc(Oc2nc(Nc3ccc(N4CCN(C)CC4)cc3)ncc2Cl)c1
active: Potency [1] 9.68 µM and 13.5 µM | Potency [4] 14.8 µM | Potency [5] 7.42 µM | Potency [6] 1860 nM | Potency [7] 2.35 µM | Potency [8] 4.17 µM | Potency [9] 5.9 µM | Potency [10] 5.25 µM
inactive: Potency [2] | Potency [3]

CCN1CCN(Cc2ccc(Nc3ncc(F)c(-c4cc(F)c5nc(C)n(C(C)C)c5c4)n3)nc2)CC1
active: Potency [1] 12 µM | Potency [4] 5.9 µM | Potency [5] 23.5 µM | Potency [6] 296 nM | Potency [7] 5.9 µM | Potency [8] 0.662 µM | Potency [10] 2.09 µM
inactive: Potency [2] | Potency [3]

Nc1ccc(/C=C/C(=O)NCc2cc3cc(-c4ccc(C(=O)N5CCC(F)(F)CC5)cc4)cc(-c4ccc(F)cc4)c3o2)cn1
inactive: activation [1] -7% | Potency [2] | Potency [3] | viability [4] 104%
active: Potency [5] 0.525 µM | Potency [6] 2350 nM | Potency [7] 0.742 µM | Potency [8] 1.18 µM | Potency [10] 18.6 µM

CCN(c1cc(C#CCN2CCOCC2)cc(C(=O)NCc2c(C)cc(C)[nH]c2=O)c1C)C1CCC(N(C)CCOC)CC1 (configuration not stated)
inactive: activation [1] -11.7% | Potency [2] | Potency [3] | viability [4] 113% | Potency [5] | Potency [6] | Potency [7] | Potency [8] | Potency [9] | Potency [10]

C1=C/COCc2cc(ccc2OCCN2CCCC2)Nc2nccc(n2)-c2cccc(c2)COC/1
active: Potency [1] 15.3 µM | Potency [4] 4.17 µM | Potency [5] 3.32 µM | Potency [6] 13.2 nM | Potency [7] 2.09 µM | Potency [8] 1.18 µM | Potency [9] 1.86 µM | Potency [10] 2.35 µM
inactive: Potency [2] | Potency [3]

CNc1nc(C)nc(N[C@H]2CCC[C@@H](C(=O)NCc3ccc(C#N)cc3C(F)(F)F)C2)n1
inactive: activation [1] 10% | Potency [2] | Potency [3] | viability [4] 108% | Potency [5] | Potency [7] | Potency [8] | Potency [10]
active: Potency [6] 16600 nM

Cc1[nH]nc(C(F)(F)F)c1Cc1sc2c(c1C(=O)N1C[C@](C)(O)CO1)c(=O)n(C)c(=O)n2C(C)C
inactive: activation [1] -10.3% | Potency [2] | Potency [3] | viability [4] 110% | Potency [5] | Potency [6] | Potency [7] | Potency [8] | Potency [10]

N#Cc1ccnc(N2C(=O)CC[C@H]2C(=O)N(c2cncc(F)c2)[C@H](C(=O)NC2CC(F)(F)C2)c2ccccc2Cl)c1
inactive: activation [1] -19.7% and -8.38% | Potency [2] | Potency [3] | viability [4] 105% | Potency [5] | Potency [6] | Potency [7] | Potency [10]

FC(F)(F)c1ccc(Nc2nc(-c3c(C(F)(F)F)nc4ccccn34)cs2)cc1
active: Potency [4] 0.833 µM | Potency [5] 0.417 µM | Potency [6] 417 nM | Potency [7] 0.332 µM | Potency [8] 0.332 µM | Potency [9] 0.296 µM | Potency [10] 0.332 µM
inactive: activation [1] -3.82% | Potency [2] | Potency [3]

C[C@@H]1COCCN1c1cc(=O)n2c(n1)N(Cc1cncc(Cl)c1)[C@H](C(F)(F)F)CC2
inactive: activation [1] -34.6% | Potency [2] | Potency [3] | viability [4] 106% | Potency [5] | Potency [6] | Potency [7] | Potency [10]

Cc1ccc(S(=O)(=O)Cc2nc(-c3ccc(C(=O)NCc4cccnc4)cc3)oc2C)cc1
inactive: activation [1] 26.3% | Potency [2] | Potency [3]
active: Potency [4] 18.6 µM | Potency [5] 0.0118 µM | Potency [6] 132 nM | Potency [7] 0.0263 µM | Potency [9] 0.0235 µM

CC(C)c1c2cc(-c3ccnc(NC4CCC(NC5CCOCC5)CC4)n3)ccc2nn1C (configuration not stated)
inactive: Potency [2] | Potency [3]
active: Potency [1] 0.478 µM | Potency [4] 0.296 µM | Potency [5] 0.209 µM | Potency [6] 93.4 nM | Potency [7] 0.235 µM | Potency [8] 0.118 µM | Potency [10] 0.417 µM
